Values without a mark were called inactive. Where a call stands in place of a potency, no number is given. For some assays here: Potency and affinity values are given separately. Active and inactive are the calls of the source. Unless noted, the rule behind the calls is not given here.
How the values were obtained:
[1] = antimalarial activity against Dd2 strain (AID 2302;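 active = growth inhibition above 50% at the single 2 µM test dose, taken to imply half-maximal potency below 2 µM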); conditions: P. falciparum Dd2 in RBCs, LDH growth readout, 72 h; at 2 µM; stronger effect = higher value
[2] = HepG2 cytotoxicity, primary screen, cytotoxicity control for P. falciparum antimalarial project, cell-based, ATP luminescence (AID 2303;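 active = inhibition above 50%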); conditions: HepG2 viability, 24-48 h, at 10 µM, stronger effect = higher value
[3] = molecular target: L-lactate dehydrogenase (Plasmodium falciparum (isolate CDC / Honduras)) (UniProt Q27743); test: PfLDH activity inhibition – cell lysate, 3D7 strain, counter-screen for P. falciparum growth inhibition project (AID 2304); conditions: P. falciparum 3D7 crude extract, LDH APAD/NBT absorbance; at 2 µM; stronger effect = higher value
[4] = inhibition of 3D7 malaria parasite growth – strain 3D7 (AID 2306); conditions: P. falciparum 3D7 erythrocytic growth, LDH absorbance, 72 h; at 2 µM; stronger effect = higher value
[5] = molecular target: Calcium-dependent protein kinase 1 (Plasmodium falciparum (isolate 3D7)) (UniProt P62344); test: PfCDPK1 kinase inhibitors, biochemical, TCAMS library (AID 1159585; cut-off not given, nearly all actives have IC50 up to about 0.98 µM;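 note: inhibitors leave more ATP so luminescence rises with inhibition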); conditions: recombinant PfCDPK1, Kinase-Glo ATP depletion luminescence
[6] = molecular target: Plasmodium falciparum protein kinase 6 (PK6, PF3D7_1337100) (UniProt Q8IDW1); test: PfPK6 kinase inhibitors, biochemical, TCAMS library (AID 1159586); conditions: recombinant PfPK6, Kinase-Glo ATP depletion luminescence
[7] = molecular target: Protein kinase 7 (PK7), Plasmodium falciparum 3D7 (PF3D7_0213400) (UniProt Q7YTF7); test: inhibition of Plasmodium PK7 catalytic activity – biochemical, TCAMS antimalarial set, Kinase-Glo luminescence (AID 1159587); conditions: recombinant PfPK7, Kinase-Glo ATP depletion luminescence
[8] = molecular target: Calcium-dependent protein kinase 4 (Plasmodium falciparum (isolate 3D7)) (UniProt Q8IBS5); test: PfCDPK4 kinase inhibitors, biochemical, TCAMS library (AID 1159588; cut-off not given, nearly all actives have IC50 up to about 0.91 µM); conditions: recombinant PfCDPK4, Kinase-Glo ATP depletion luminescence
Sequence of Calcium-dependent protein kinase 4 (Plasmodium falciparum (isolate 3D7)) (Q8IBS5 whole entry, looked up): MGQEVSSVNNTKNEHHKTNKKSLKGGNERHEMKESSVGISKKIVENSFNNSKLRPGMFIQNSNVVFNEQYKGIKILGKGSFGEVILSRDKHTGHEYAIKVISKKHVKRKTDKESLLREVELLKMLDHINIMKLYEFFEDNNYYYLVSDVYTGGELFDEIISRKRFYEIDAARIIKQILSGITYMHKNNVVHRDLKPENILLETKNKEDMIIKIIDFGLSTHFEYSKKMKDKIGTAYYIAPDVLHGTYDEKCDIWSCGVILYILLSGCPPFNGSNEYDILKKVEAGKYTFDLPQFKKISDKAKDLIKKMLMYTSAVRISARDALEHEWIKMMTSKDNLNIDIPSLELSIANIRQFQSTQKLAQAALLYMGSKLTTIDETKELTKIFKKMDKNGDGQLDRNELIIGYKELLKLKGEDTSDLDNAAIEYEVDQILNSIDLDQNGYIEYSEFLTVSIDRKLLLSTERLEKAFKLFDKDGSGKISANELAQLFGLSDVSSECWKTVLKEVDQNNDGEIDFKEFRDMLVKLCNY

Sequence of Calcium-dependent protein kinase 1 (Plasmodium falciparum (isolate 3D7)) (P62344 whole entry, looked up): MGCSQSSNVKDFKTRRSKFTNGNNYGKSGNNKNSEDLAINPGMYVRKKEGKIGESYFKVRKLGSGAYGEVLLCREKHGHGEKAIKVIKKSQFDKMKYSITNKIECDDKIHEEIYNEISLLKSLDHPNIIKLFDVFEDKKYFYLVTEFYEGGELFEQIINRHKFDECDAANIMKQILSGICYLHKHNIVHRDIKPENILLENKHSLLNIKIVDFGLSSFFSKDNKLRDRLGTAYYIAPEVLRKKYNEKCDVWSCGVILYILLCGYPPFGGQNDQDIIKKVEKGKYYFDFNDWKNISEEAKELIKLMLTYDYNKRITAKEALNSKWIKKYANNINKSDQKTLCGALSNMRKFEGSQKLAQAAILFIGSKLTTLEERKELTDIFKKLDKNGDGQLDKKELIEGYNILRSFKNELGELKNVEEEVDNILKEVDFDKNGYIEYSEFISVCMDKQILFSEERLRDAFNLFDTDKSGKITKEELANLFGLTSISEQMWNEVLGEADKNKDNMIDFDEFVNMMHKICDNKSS
Sequence of L-lactate dehydrogenase (Plasmodium falciparum (isolate CDC / Honduras)) (Q27743 whole entry, looked up): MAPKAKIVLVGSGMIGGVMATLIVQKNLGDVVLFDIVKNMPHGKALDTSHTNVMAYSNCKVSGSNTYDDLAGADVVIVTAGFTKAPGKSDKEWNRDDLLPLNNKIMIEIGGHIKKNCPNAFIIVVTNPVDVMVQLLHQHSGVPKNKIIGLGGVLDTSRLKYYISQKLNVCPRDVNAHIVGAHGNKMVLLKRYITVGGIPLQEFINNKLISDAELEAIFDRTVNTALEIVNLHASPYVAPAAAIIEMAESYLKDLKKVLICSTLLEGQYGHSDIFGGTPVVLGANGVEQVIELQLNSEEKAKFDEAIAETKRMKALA
Sequence of Plasmodium falciparum protein kinase 6 (PK6, PF3D7_1337100) (Q8IDW1 1-305): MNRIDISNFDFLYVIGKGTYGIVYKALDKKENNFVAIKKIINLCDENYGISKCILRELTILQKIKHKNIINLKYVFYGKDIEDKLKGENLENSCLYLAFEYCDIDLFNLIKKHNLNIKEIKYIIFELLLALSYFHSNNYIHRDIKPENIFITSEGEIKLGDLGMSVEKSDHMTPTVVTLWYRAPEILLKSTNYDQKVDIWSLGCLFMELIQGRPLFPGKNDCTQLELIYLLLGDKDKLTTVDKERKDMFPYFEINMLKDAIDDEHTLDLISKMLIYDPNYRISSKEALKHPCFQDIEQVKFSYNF
Sequence of Protein kinase 7 (PK7), Plasmodium falciparum 3D7 (PF3D7_0213400) (Q7YTF7 1-343): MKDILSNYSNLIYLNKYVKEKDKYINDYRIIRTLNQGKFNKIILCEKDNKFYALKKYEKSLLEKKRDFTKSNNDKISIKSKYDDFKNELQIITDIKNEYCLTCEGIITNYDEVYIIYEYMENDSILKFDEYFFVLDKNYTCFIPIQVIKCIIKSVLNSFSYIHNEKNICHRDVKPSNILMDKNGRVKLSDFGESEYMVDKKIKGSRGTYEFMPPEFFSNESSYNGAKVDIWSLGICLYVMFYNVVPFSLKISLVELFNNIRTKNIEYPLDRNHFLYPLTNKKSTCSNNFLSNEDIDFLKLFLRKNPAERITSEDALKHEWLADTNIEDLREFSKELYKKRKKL

Row | SMILES | growth inhibition [1] | inhibition [2] | inhibition [3] [%] | growth inhibition [4] | outcome [5] | outcome [6] | outcome [7] | outcome [8]
1 | COc1cc(NC(=O)c2sc(-c3ccc(Cl)cc3)cc2NC(=O)CN2CC[C@@H](O)C2)ccc1OCCN1CCCC1 | 79% (active) | 56% (active) | 6 | 90% (active) | inactive | inactive | inactive | inactive
2 | COc1ccc2c(=O)c(C3CCC(c4ccc(Cl)cc4)CC3)c(C)[nH]c2c1 (stereo not given) | 84% (active) | 2% | 1 | 97% (active) | inactive | inactive | inactive | inactive
3 | O=C(NC1CCN(c2ccnc3ccccc23)C1)c1ccc(OC(F)(F)F)cc1 (stereo not given) | 68% (active) | 35% | -4 | 89% (active) | inactive | inactive | inactive | inactive
4 | COc1ccc(C2CC(c3cccs3)=NN2C(=O)COc2cccc3c2CCCC3O)cc1OC (stereo not given) | 62% (active) | 5% | 3 | 93% (active) | inactive | inactive | inactive | inactive
5 | COc1ccc(CNCc2cccc(-c3cccc(-c4nc5ccc(C(F)(F)F)cc5[nH]4)c3)c2)cc1 | 91% (active) | 40% | 4 | 100% (active) | inactive | inactive | inactive | inactive
6 | Cc1cc(=O)c2cc(Oc3ccc(OC(F)(F)F)cc3)ccc2[nH]1 | 71% (active) | 20% | -2 | 86% (active) | inactive | inactive | inactive | inactive
7 | Nc1nc(N)c2c(ccc3c2ccn3Cc2ccc(-c3ccccc3)cc2)n1 | 93% (active) | 100% (active) | 4 | 98% (active) | inactive | inactive | inactive | inactive
8 | CCOC(=O)c1ccc(NC(=O)Nc2ccc(-c3ccc(-c4nc5ccc(C(F)(F)F)cc5[nH]4)cc3)cc2)cc1 | 52% (active) | 20% | -2 | 102% (active) | inactive | inactive | inactive | inactive
9 | CC[C@H]1CN(Cc2ccco2)CC[C@H]1CCCc1ccnc2ccc(O)cc12 | 14% | 31% | -1 | 93% (active) | inactive | inactive | inactive | inactive
10 | COC(=O)Nc1nc2cc3c(cc2s1)OCCO3 | -1% | -12% | 1 | 99% (active) | inactive | inactive | inactive | inactive
11 | CN(C)CCOc1ccc2c(c1)OC(C)(C)C=C2c1cccc2ccccc12 | 48% | 66% (active) | -2 | 95% (active) | inactive | inactive | inactive | inactive
12 | CCNc1cc(C(=O)N[C@@H](Cc2ccccc2)[C@H](O)CNCc2cc(OC)cc(OC)c2)cc(N2CCCC2=O)c1 | 75% (active) | -7% | 2 | 100% (active) | inactive | inactive | inactive | inactive
13 | O=c1cc(NCCCNCc2sc(Br)c(Br)c2Br)[nH]c2ccccc12 | 38% | 0% | 5 | 90% (active) | inactive | inactive | inactive | inactive
14 | Cc1cccc2[nH]c(-c3ccc(-c4cccc(NC(=O)Nc5ccc6c(c5)OCO6)c4)cc3)nc12 | 39% | 28% | -8 | 100% (active) | inactive | inactive | inactive | inactive
15 | CC[C@H](C)CNC(=O)c1cncc(-c2cccc(CN(C)C3CCN(C)CC3)c2)c1 | 59% (active) | 9% | 1 | 101% (active) | inactive | inactive | inactive | inactive
16 | COc1ccc(NC(=O)Nc2cccc(-c3cccc(-c4nc5c(C)cccc5[nH]4)c3)c2)cc1 | 43% | -1% | 2 | 101% (active) | inactive | inactive | inactive | inactive
17 | COc1cc(Cc2cnc(N)nc2N)cc(OCc2cccc(C(=O)O)c2)c1OC | -3% | 8% | 4 | 92% (active) | inactive | inactive | inactive | inactive
18 | CC(C)[C@H](NC(=O)c1ccc(O)c(-c2cccc(C(F)(F)F)c2)c1)C(=O)NCCN1CCCCC1 | 29% | 3% | 2 | 99% (active) | inactive | inactive | inactive | inactive
19 | COc1cccc(-c2nn(C)c3sc(C(=O)NCCN(C)Cc4ccccc4)cc23)c1 | 26% | 21% | -3 | 92% (active) | inactive | inactive | inactive | inactive
20 | Cc1nn(-c2cccc(Cl)c2)c2c1C(C(=O)c1ccc3c(c1)OCO3)CC(=O)N2 (stereo not given) | 95% (active) | 5% | -5 | 98% (active) | inactive | inactive | inactive | inactive

Row | SMILES | growth inhibition [1] | inhibition [2] | inhibition [3] [%] | growth inhibition [4] | outcome [5] | outcome [6] | outcome [7] | outcome [8]
21 | COc1ccc2nc(/C=C/c3cccc4ccc(C)nc34)[nH]c2c1 | 77% (active) | 25% | -1 | 98% (active) | inactive | inactive | inactive | inactive
22 | COc1cccc(OC)c1-c1ccccc1NC(=O)N1CCCc2cc(C)ccc21 | 84% (active) | 51% (active) | 5 | 82% (active) | inactive | inactive | inactive | inactive
23 | CCN(CC)CCN(Cc1ccc(-c2ccc(C(F)(F)F)cc2)cc1)C(=O)Cn1c(CCc2cccc(F)c2F)nc(=O)c2sccc21 | 70% (active) | 70% (active) | 6 | 96% (active) | inactive | inactive | inactive | inactive
24 | COc1ccc(-c2cn3c(C(=O)Nc4ccccc4Cl)c(-c4ccccc4)c4c3n2CCCC4)cc1 | 1% | 7% | -4 | 100% (active) | inactive | inactive | inactive | inactive
25 | CCNc1cc(C(=O)N[C@@H](Cc2ccccc2)[C@H](O)CNC(C)(C)c2cccc(OC)c2)cc(N2CCCC2=O)c1 | 99% (active) | -3% | -6 | 100% (active) | inactive | inactive | inactive | inactive
26 | CC1(C)N=C(N)N=C(N)N1CCc1ccccc1 | -1% | 50% (active) | -4 | 93% (active) | inactive | inactive | inactive | inactive
27 | COc1cccc(-c2csc(C(=O)NCC3CCN(Cc4ccc(C(C)C)cc4)C3)c2)c1 (stereo not given) | 9% | 35% | 0 | 86% (active) | inactive | inactive | inactive | inactive
28 | CCNC(=O)N1CCN(c2nc(-c3ccccc3)nc(COC)c2Cc2ccc(C)cc2)CC1 | 94% (active) | 27% | 0 | 95% (active) | inactive | inactive | inactive | inactive
29 | Cc1ccc(-n2c(C)nc3c(Nc4ccc(-c5ccncc5)cc4)ncnc32)c(C)c1 | 99% (active) | 38% | -4 | 99% (active) | inactive | inactive | inactive | inactive
30 | Cc1cccc2[nH]c(-c3cccc(-c4ccc(NC(=O)Nc5cccc(C#N)c5)cc4)c3)nc12 | 91% (active) | 50% (active) | 6 | 101% (active) | inactive | inactive | inactive | inactive
31 | O=C(Nc1cccc(CN2CCN(Cc3cccc(O)c3)CC2)c1)c1ccc(Cl)c(Cl)c1 | 35% | 28% | -1 | 100% (active) | inactive | inactive | inactive | inactive
32 | CC(CNC(=O)C(c1cc2ccccc2o1)N1CCN(C(c2ccccc2)c2ccccc2)CC1)c1ccccc1 (stereo not given) | 89% (active) | 2% | -5 | 99% (active) | inactive | inactive | inactive | inactive
33 | CN(C)CCOc1cc(NC(=O)Nc2cccc([N+](=O)[O-])c2)ccc1I | 51% (active) | 8% | 6 | 102% (active) | inactive | inactive | inactive | inactive
34 | CCCCCN1CCC(NC(=O)c2ccc(C(=O)Nc3ccc(C(C)C)cc3)cc2)C1 (stereo not given) | 17% | 38% | 2 | 95% (active) | inactive | inactive | inactive | inactive
35 | CC(C)[C@H](NC(=O)c1ccc(O)c(-c2cccc(C(F)(F)F)c2)c1)C(=O)NC1CCCc2ccccc21 (stereo not given in full) | 25% | 2% | 7 | 82% (active) | inactive | inactive | inactive | inactive
36 | COc1ccc(-c2cc3ncnc(N4CCN(CCN5CCCC5)CC4)c3s2)cc1 | 90% (active) | 22% | -2 | 98% (active) | inactive | inactive | inactive | inactive
37 | CCCCOP(=O)(COc1ccc(CCN(CC(O)COc2cccc3[nH]c4ccccc4c23)CC(O)COc2cccc3[nH]c4ccccc4c23)cc1)C1CCCCC1 (stereo not given) | 92% (active) | 7% | 4 | 89% (active) | inactive | inactive | inactive | inactive
38 | COc1ccc(CN2CCCC(OC(c3ccc(F)cc3)c3ccc(F)cc3)C2)c(O)c1 (stereo not given) | 99% (active) | 16% | 0 | 100% (active) | inactive | inactive | inactive | inactive
39 | Cc1cc(N2CCN(CC3CCN(C)CC3)CC2)nc(Nc2ccc(Cl)cc2)n1 | 89% (active) | 20% | -6 | 99% (active) | inactive | inactive | inactive | inactive
40 | Cc1ccc(NS(=O)(=O)c2cccs2)cc1-c1cccc(C(=O)Nc2ccc(F)cc2)c1 | 100% (active) | 38% | 0 | 99% (active) | inactive | inactive | inactive | inactive

Reference: PubChem BioAssay
